KB-V1 MDR tox: kills drug-selected multidrug resistant KB-V1 cells | Potency, µM (titrated, usually from 46.1 µM), actives largely listed as cytotoxic | AID 1347076 | actives 3.4% (n = 400,000) | KB-V1 MDR cells viability, CellTiter-Glo, 72 h; note: nearly all actives have a fitted effect of over 60% in size
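KB-V1 MDR subline cells in DMEM (phenol-red free, 10% FBS) exposed to compounds in qHTS concentration series for 72 h at 37 degrees C. Viability read by CellTiter-Glo luminescence; concentration-effect curves fitted after normalization and correction.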
HT1080-NT tox: kills 2HG-producing HT-1080-NT fibrosarcoma cells. actives 1.6% (n = 360,000). Potency, µM (highest dose often 46.1 µM), actives largely listed as cytotoxic. HT-1080-NT fibrosarcoma viability, CellTiter-Glo ATP luminescence, 48 h. AID 686970;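 note: NT is the 2HG producing partner of a matched IDH1 knockdown line; nearly all actives have a fitted effect of over 55% in size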
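Luminescent CellTiter-Glo readout after 48 hours of compound exposure at 37 degrees C defined viability of HT-1080-NT cells. Activity was normalized to DMSO wells and cell-free media wells; concentration-response curves were fitted and assigned curve classes.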
DT40 TDP1 CPT: growth inhibition of DT40 Tdp1-/-;hTDP1 cells with camptothecin (screen for TDP1 inhibitors); AID 686979; chicken DT40 Tdp1-/-;hTDP1 cells + 20 nM CPT, ATP luminescence, 48 h; Potency, µM (doses to about 46.2 µM), actives largely listed as inhibitors; actives 12% (n = 420,000); note: nearly all actives have a fitted effect of over 55% in size
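Chicken DT40 Tdp1-/- cells stably complemented with human TDP1 were seeded at 400 cells/well in medium containing 20 nM camptothecin, exposed to pin-transferred compounds, and grown at 37 °C for at least 48 hr. Viability was read as ATP luminescence.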
KB-3-1 cytotox: kills parental KB-3-1 adenocarcinoma cells. KB-3-1 viability, CellTiter-Glo ATP luminescence, 72 h. Potency, µM (top dose mostly 46.1 µM), usual class: cytotoxic. actives 1.4% (n = 400,000). AID 1347075; note: nearly all actives have a fitted effect of over 60% in size
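Cytotoxicity measured as CellTiter-Glo luminescence after 72 h at 37 C. Compound titrations were pinned onto drug-naive KB-3-1 parental adenocarcinoma cells grown in DMEM with 10% FBS, and normalized data fitted to concentration-response curves.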
TDP1 cell noCPT: qHTS for Inhibitors of human tyrosyl-DNA phosphodiesterase 1 (TDP1): qHTS in cells in absence of CPT; Potency, µM (series often up to 46.2 µM), most hits filed as inhibitors; DT40 Tdp1-/- hTDP1 cells, no CPT, ATP luminescence, 48 h; actives 15% (n = 420,000); note: nearly all actives have a fitted effect of over 55% in size
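Camptothecin absent (DMSO only). Human TDP1-complemented DT40 knockout cells, 400 cells/well, 37 °C for minimum 48 hr; ATP measured via CellTiter-Glo, 30 min dark incubation, luminescence.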
HT1080 IDH1KD tx: HT-1080 IDH1 knockdown cell toxicity (counter line) | actives 2% (n = 360,000) | AID 686971 | Potency, µM (doses to about 46.1 µM), most hits filed as cytotoxic | HT-1080 IDH1 knockdown viability, ATP luminescence, 48 h
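Cytotoxicity counter-line: IDH1KD HT-1080, 48 h, CellTiter-Glo. Curves classed by r2, magnitude and activity.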
Each line names hits and unclear results; the compound was inactive in the other large screens. Most compounds without a hit are left out; they make up all but 19% or so of the library. Calls come from the whole dose curve; as a rule, active = well fitted curve in the direction sought with a large enough effect; inconclusive = small, poorly fitted or top-dose-only effect, or another doubt; inactive = no such curve, though single readings can be large; an effect the other way counts as inactive or inconclusive.

CC(=O)Nc1ccc(-c2ccnc3c2CC(C(=O)Nc2cccc(C(F)(F)F)c2)O3)cc1 (stereo unspecified)	KB-V1 MDR tox 23µM, HT1080-NT tox inconclusive, DT40 TDP1 CPT 23µM, KB-3-1 cytotox inconclusive, HT1080 IDH1KD tx 16µM
CCCN(CCC)CCCNC(=O)c1cn(CC)c2ccc(S(=O)(=O)N3CCc4ccccc4C3)cc2c1=O	DT40 TDP1 CPT 21µM, TDP1 cell noCPT 18µM
O=C(COC(=O)c1cc([N+](=O)[O-])ccc1N1CCCC1)Nc1ccccc1OC(F)F	KB-V1 MDR tox inconclusive, DT40 TDP1 CPT inconclusive, TDP1 cell noCPT 16µM
CCN(CC)c1ccc(NC(=S)Nc2ccc(F)cc2)cc1	DT40 TDP1 CPT inconclusive, TDP1 cell noCPT 23µM
O=C(CN1C(=O)/C(=C\c2cccc(F)c2)Oc2ccccc21)N1CCN(c2ccccn2)CC1	DT40 TDP1 CPT inconclusive, KB-3-1 cytotox inconclusive, TDP1 cell noCPT inconclusive
CC(C)Oc1ccc(CNC(=O)C(C)n2ccc3cc(S(=O)(=O)N4CCCCCC4)ccc32)cc1 (stereo unspecified)	DT40 TDP1 CPT inconclusive, TDP1 cell noCPT 20.6µM (no result: HT1080-NT tox, HT1080 IDH1KD tx)
CCOP(=O)(OCC)c1nc(-c2ccccc2)oc1N1CCCCC1	DT40 TDP1 CPT 20.6µM, TDP1 cell noCPT 16.4µM
COc1ccc(S(=O)(=O)N(C)c2ccc(C(=O)NCc3ccco3)cc2)cc1OC	KB-V1 MDR tox inconclusive
COc1ccc(CN2C(=O)c3ccccc3C2C(=O)NC2CCCC2)c(OC)c1 (stereo unspecified)	KB-V1 MDR tox 3.7µM
COc1cccc(CN(C(=O)c2cccc(C)c2)C2CCS(=O)(=O)C2)c1 (stereo unspecified)	none (no result: HT1080-NT tox, HT1080 IDH1KD tx)
C=CCn1c(CCCNC(=O)C(C)(C)C)nc2ccccc21	DT40 TDP1 CPT inconclusive, TDP1 cell noCPT inconclusive
O=C(NCCc1ccc(Cl)cc1)C1CCCN(S(=O)(=O)N2CCCCCC2)C1 (stereo unspecified)	DT40 TDP1 CPT 18µM, TDP1 cell noCPT 16µM
Cc1sc2nc(CN3CCCCC3)nc(N3CCN(C(=O)c4ccco4)CC3)c2c1C	HT1080-NT tox inconclusive, DT40 TDP1 CPT inconclusive
CC(=O)c1ccccc1NC(=O)COc1ccc(N(C)S(=O)(=O)c2ccc(C)c(C)c2)cc1	DT40 TDP1 CPT 21µM, TDP1 cell noCPT 12µM
COc1cccc(C(O)c2nc(-c3ccccc3OC)cs2)c1 (stereo unspecified)	DT40 TDP1 CPT inconclusive, TDP1 cell noCPT inconclusive
Cc1ccccc1NC(=O)Nc1ccccc1C(=O)NCc1ccccc1	KB-3-1 cytotox inconclusive, TDP1 cell noCPT inconclusive
CCOC(=O)Cn1c(=N)n(CCOc2ccc(OC)cc2)c2ccccc21	KB-V1 MDR tox inconclusive
CC1=C(C(=O)Nc2ccc([N+](=O)[O-])cc2)C(c2cccc(C(F)(F)F)c2)NC(=S)N1c1ccccc1 (stereo unspecified)	KB-V1 MDR tox inconclusive, HT1080-NT tox inconclusive, DT40 TDP1 CPT 13µM, KB-3-1 cytotox inconclusive, TDP1 cell noCPT 16µM, HT1080 IDH1KD tx inconclusive
Clc1ccc(Nc2nc(Nc3ccc(Cl)cc3)nc(N3CCOCC3)n2)cc1	DT40 TDP1 CPT inconclusive, TDP1 cell noCPT inconclusive (no result: HT1080-NT tox, HT1080 IDH1KD tx)
O=C(CCSc1nnc(-c2ccco2)o1)N1CCOCC1	none
CN(CC(=O)NCc1ccncc1)S(=O)(=O)c1ccc2ccccc2c1	TDP1 cell noCPT inconclusive
CCOC(=O)C[C@H]1c2ccccc2S(=O)(=O)N1Cc1cc(OC)c(OC)c(OC)c1	KB-V1 MDR tox inconclusive, DT40 TDP1 CPT 15µM, TDP1 cell noCPT 10µM
CCCCN(C)CCCNC(=O)c1cn(CC)c2ccc(S(=O)(=O)N3CCc4ccccc4C3)cc2c1=O	KB-V1 MDR tox inconclusive, DT40 TDP1 CPT 21µM, TDP1 cell noCPT 23µM
Cc1c(C(=O)NCc2ccc(Cl)c(Cl)c2)sc(=O)n1Cc1ccc(S(C)(=O)=O)cc1	KB-V1 MDR tox inconclusive, DT40 TDP1 CPT inconclusive, KB-3-1 cytotox inconclusive, TDP1 cell noCPT 18µM
COc1cc(C)c2sc3ccccc3c(=O)c2c1NCCN(C)C	KB-V1 MDR tox inconclusive, HT1080-NT tox inconclusive, DT40 TDP1 CPT 6.51µM, TDP1 cell noCPT 5.8µM, HT1080 IDH1KD tx inconclusive
